Test results: the supplement of paper PMC12494721
Structures can show the parent of a compound that is named as a salt.

Experiments:
Settings in all cases: incubation time: 27 h, anaerobic, 37 °C;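 for the amine columns active = adjusted P below 0.05 in both replicates with a change the same way and a mean fold change under 0.8 or over 1.25; inactive = the rest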
[1] = system: Clostridium sporogenes DSM 1664; test: growth (OD595) fold change vs plate DMSO controls (fold change (ratio)); higher = more growth
In short: (§1)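 Growth is the fold change relative to the median of plate DMSO controls. Readings came from anaerobic mGAM cultures in 96-well plates grown for 27 h at 37 °C and read at 595 nm. They were blank-subtracted, corrected for compound background with 20 µM compound solutions in water, and converted to OD with a calibration factor of 5. Values are means of 2 biological replicates, and fold changes above 1.5 were set to NA.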

Escherichia coli IAI1 [2] = test: as above
In short: as §1

[3] = system: Klebsiella aerogenes DSM 30053; test: as above
In short: as §1

[4] = system: Ruminococcus gnavus DSM 108212; test: as above
In short: as §1

[5] = system: Klebsiella aerogenes DSM 30053; test: fold change of Histamine concentration vs plate DMSO controls (fold change (ratio)); higher = more amine produced, active = hit call of the paper (significant change in both replicates, either direction)
In short: (§2)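 Each value is the fold change relative to DMSO-only wells on the same plate. Four gut bacterial strains were grown anaerobically in mGAM at 37 °C for 27 h in 80 µL wells, starting at OD 0.1 before a 1:1 dilution, with compounds at 20 µM final (sweeteners 50 µM). Whole cultures were extracted with cold acetonitrile/methanol containing 0.1% formic acid, centrifuged, and amines were quantified by LC–triple-quadrupole MS (dynamic MRM) against external calibration curves with within-batch drift correction. Values are means of 2 biological replicates.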

[6] = system: Clostridium sporogenes DSM 1664; test: fold change of Tryptamine concentration vs plate DMSO controls (fold change (ratio)); higher = more amine produced, active = hit call of the paper (significant change in both replicates, either direction)
In short: as §2

[7] = system: Ruminococcus gnavus DSM 108212; test: as above
In short: as §2

Escherichia coli IAI1 [8] = test: fold change of Putrescine concentration vs plate DMSO controls (fold change (ratio)); higher = more amine produced, active = hit call of the paper (significant change in both replicates, either direction)
In short: as §2

[9] = system: Klebsiella aerogenes DSM 30053; test: as above
In short: as §2

Escherichia coli IAI1 [10] = test: fold change of Cadaverine concentration vs plate DMSO controls (fold change (ratio)); higher = more amine produced, active = hit call of the paper (significant change in both replicates, either direction)
In short: as §2

[11] = system: Klebsiella aerogenes DSM 30053; test: as above
In short: as §2

[12] = system: Ruminococcus gnavus DSM 108212; test: fold change of 2-Phenylethylamine concentration vs plate DMSO controls (fold change (ratio)); higher = more amine produced, active = hit call of the paper (significant change in both replicates, either direction)
In short: as §2

Row | SMILES | growth [1] | growth (Escherichia coli IAI1 [2]) | growth [3] | growth [4] | fold change of Histamine concentration [5] | fold change of Tryptamine concentration [6] | fold change of Tryptamine concentration [7] | fold change of Putrescine concentration (Escherichia coli IAI1 [8]) | fold change of Putrescine concentration [9] | fold change of Cadaverine concentration (Escherichia coli IAI1 [10]) | fold change of Cadaverine concentration [11] | fold change of 2-Phenylethylamine concentration [12]
1 | CC1COc2ccccc2N1C(=O)C(Cl)Cl (centres undefined) (20 µM) | 0.957 | 1.02 | 1.02 | 0.965 | 1.02 (inactive) | 1.02 (inactive) | 1.06 (inactive) | 0.986 (inactive) | 0.941 (inactive) | 1.04 (inactive) | 1.05 (inactive) | 1.11 (inactive)
2 | NC(CO)C(=O)NNCc1ccc(O)c(O)c1O (centres undefined) [Benserazide hydrochloride] (20 µM) | 0.879 | 1.06 | 0.985 | 0.988 | 1.08 (inactive) | 0.965 (inactive) | 1.03 (inactive) | 1.19 (inactive) | 1.03 (inactive) | 0.994 (inactive) | 0.991 (inactive) | 1.03 (inactive)
3 | CC(CN1c2ccccc2Sc2ccccc21)N(C)C (centres undefined) [Promethazine hydrochloride] (20 µM) | 0.924 | 0.819 | 1.04 | 0.948 | 0.964 (inactive) | 0.997 (inactive) | 1.01 (inactive) | 0.858 (inactive) | 0.972 (inactive) | 1.05 (inactive) | 1.02 (inactive) | 1.06 (inactive)
4 | NNc1nncc2ccccc12 [Hydralazine hydrochloride] (20 µM) | 0.972 | 0.997 | 1 | 0.792 | 1.07 (inactive) | 0.967 (inactive) | 1.03 (inactive) | 0.983 (inactive) | 1.01 (inactive) | 0.997 (inactive) | 0.994 (inactive) | 0.96 (inactive)
5 | C[C@H](N)[C@H](O)c1cccc(O)c1 [Metaraminol bitartrate] (20 µM) | 1.04 | 0.987 | 1.09 | 0.95 | 1.04 (inactive) | 1.05 (inactive) | 1.08 (inactive) | 1.02 (inactive) | 1.02 (inactive) | 0.982 (inactive) | 0.998 (inactive) | 1.12 (inactive)
6 | CCOc1ccc(NC(N)=O)cc1 [(4-Ethoxyphenyl)urea] (50 µM) | 1.13 | 0.949 | 0.994 | 1.09 | 0.964 (inactive) | 0.979 (inactive) | 0.999 (inactive) | 0.971 (inactive) | 0.986 (inactive) | 1.11 (inactive) | 1.01 (inactive) | 0.947 (inactive)
7 | NNC(=O)c1ccncc1 [Isoniazid] (20 µM) | 1.22 | 1.01 | 0.936 | 0.727 | 1.03 (inactive) | 1.05 (inactive) | 0.851 (inactive) | 1.03 (inactive) | 0.991 (inactive) | 1.01 (inactive) | 0.988 (inactive) | 0.844 (inactive)
8 | COc1ccccc1N1CCN(CCCNc2cc(=O)n(C)c(=O)n2C)CC1 [Urapidil hydrochloride] (20 µM) | 0.984 | 0.934 | 1 | 0.999 | 0.993 (inactive) | 1.04 (inactive) | 0.977 (inactive) | 0.978 (inactive) | 1.01 (inactive) | 1.03 (inactive) | 1 (inactive) | 0.971 (inactive)
9 | C[C@]12C=CC(=O)C=C1CC[C@@H]1[C@@H]2[C@@H](O)C[C@@]2(C)[C@H]1CC[C@]2(O)C(=O)CO [Prednisolone] (20 µM) | 0.973 | 0.997 | 1 | 0.987 | 1.02 (inactive) | 1.03 (inactive) | 0.942 (inactive) | 0.997 (inactive) | 1 (inactive) | 0.997 (inactive) | 1 (inactive) | 0.815 (inactive)
10 | CNC(C)CCC=C(C)C (centres undefined) [Isometheptene mucate] (20 µM) | 0.966 | 0.977 | 1.01 | 1.24 | 1.09 (inactive) | 0.944 (inactive) | 1.01 (inactive) | 0.979 (inactive) | 1.04 (inactive) | 1.01 (inactive) | 1.02 (inactive) | 0.954 (inactive)
11 | COc1ccccc1OCC(O)CO (centres undefined) [Guaifenesin] (20 µM) | 1.09 | 0.954 | 0.98 | 1.03 | 1.05 (inactive) | 1.04 (inactive) | 1.05 (inactive) | 1.04 (inactive) | 1.01 (inactive) | 0.991 (inactive) | 0.988 (inactive) | 1.1 (inactive)
12 | COC(=O)Nc1nc2ccc(SC(C)C)cc2[nH]1 [Methiazole] (20 µM) | 0.921 | 1 | 1.24 | 1.08 | 0.952 (inactive) | 1.04 (inactive) | 0.938 (inactive) | 0.996 (inactive) | 1.01 (inactive) | 1.04 (inactive) | 1.02 (inactive) | 0.929 (inactive)
